Data published in PubChem BioAssay AID488862 (Broad Institute, 2010).
Values joined by “and” are separate entries in the source; they are usually repeats but may differ in a detail not shown here. Equal entries are not always repeated. About 1,200 (0.35%) of roughly 340,000 compounds were called active. The full list was thinned out, with actives kept by preference. Values without a mark were called inactive. No stated cut-off is given here; in the data, active means inhibition above about 52%; inactive means the rest.

Assay: suppresses PrP 5' UTR mRNA reporter expression (AID 488862); further: 0 = median of the neutral control wells
Settings: cell-based PrP 5' UTR mRNA reporter, plate reader; active compounds read high; concentration not given here
Work on `COc1ccc(C(=O)Nc2cccc(NC(=O)c3ccc(OC)cc3OC)n2)c(OC)c1` yielded an inhibition of -7.03%.
In the case of `CCCNC(=O)C1CC(=O)N(c2ccc(OCC(=O)Nc3cccc(C)c3C)cc2)C1` (stereo not drawn), the inhibition is reported as -2.71%.
In the case of `CC1=NCCN1S(=O)(=O)c1cccc([N+](=O)[O-])c1`, the inhibition is reported as -44.4%.
In the case of `O=C(C1=C[C@H](c2coc3ccccc3c2=O)C[C@H](OCc2ccc(CO)cc2)O1)N1CCN(Cc2ccccc2)CC1`, the inhibition is reported as 81.9% (active).
For `CC(C)c1ccc(/C=C/C(=O)NCCCN2CCOCC2)cc1`, the inhibition was -9.62%.
For `O=C(c1ccc2c(c1)C(=O)N(Cc1ccncc1)C2=O)N1CCN(S(=O)(=O)c2ccc(OC(F)(F)F)cc2)CC1`, the inhibition was -12.7%.
`COc1ccccc1CNC(=O)CSc1nc(=O)n(Cc2ccncc2)c2c1CCC2` showed an inhibition of 10.7%.
For `Cc1ccc(-c2cc(N)on2)cc1`, the inhibition was -33%.
Work on `CC(C)CC[n+]1ccn(C2=C([O-])c3ccccc3C(=O)/C2=N\S(=O)(=O)c2ccccc2)c1` yielded an inhibition of -17.3%.
For `COc1ccc(C(=O)COC(=O)C(O)c2ccccc2)c(OC)c1` (stereo not drawn), the inhibition was -34.1%.
With `COc1ccc(OC)c(Cc2cnc3nc(N)nc(N)c3c2C)c1` the inhibition was 65.3% (active).
`CC(C)c1csc(CN2CCC(CO)(Cc3ccccc3)CC2)n1` showed an inhibition of -13.8%.
With `O=C(CN1C(=O)c2ccccc2S1(=O)=O)N1CCc2ccccc21` the inhibition was 62.6% (active).
Compound `COc1cccc2c1OCC(C(=O)NCc1ccc(Cl)cc1Cl)=C2` has an inhibition of -13%.
With `COc1ccccc1N1CCN(C(=O)c2cc(=O)c3cc(C)cc(C)c3o2)CC1` the inhibition was 72.6% (active).
For `O=C(NNC(=O)c1ccccc1O)c1ccccc1O`, the inhibition was 58.9% (active).
`CC(C)(C)c1ccc(/C=C2\SC(=O)N=C2N)cc1` gave an inhibition of 36.2%.
`COc1ccc(NS(=O)(=O)c2ccc3oc(SCC(N)=O)nc3c2)cc1` showed an inhibition of -11.7%.
Compound `CC1O[C@@H](OC2C(O)C(C)O[C@H](OC(=O)[C@]34CCC(C)(C)C[C@H]3C3=CCC5[C@@]6(C)CC(O)C(O[C@@H]7OC(CO)C(O)[C@@H](O)[C@@H]7O)[C@@](C)(C(=O)O)C6CC[C@@]5(C)[C@]3(CO)CC4)C2O[C@H]2OC(C)[C@@H](O[C@@H]3OCC(O[C@@H]4OC(CO)C(O)[C@H](O)C4O)[C@@H](O)[C@@H]3O)[C@H](O)C2O)C(O)C(O)C1O` (stereo partly drawn) has an inhibition of -19.6%.
With `CCCC(=O)n1nc(NCc2ccc(OC)cc2)nc1NCc1ccc(OC)cc1` the inhibition was -14.7%.
Work on `O=C(Nc1ccc([N+](=O)[O-])cc1)OCCc1ccccn1` yielded an inhibition of -55.9%.
With `COCCNc1cc(-c2ccccc2)nc2cc(-c3cccc(F)c3)nn12` the inhibition was 59.6% (active).
In the case of `C=CCn1c(C)cc(C2=NNC(=NCC)SC2)c1C`, the inhibition is reported as 93.9% (active).
`Cc1nc2nc(COc3ccccc3)[nH]n2c(=O)c1Cc1ccccc1` gave an inhibition of -6.88%.
Compound `O=C(C1=C[C@H](c2ccc(C(F)(F)F)cc2)C[C@H](OCc2ccc(CO)cc2)O1)N1CCN(Cc2ccccc2)CC1` has an inhibition of -14.3%.
`COc1ccc(/C=C/c2noc(-c3ccccc3OC(C)=O)n2)cc1` gave an inhibition of -28.8%.
`N#C/C=C\Oc1ccc(Cl)cc1N` gave an inhibition of -13%.
With `CCOc1ccc(N/C=C/C(=O)c2ccccc2)cc1` the inhibition was -1.68%.
In the case of `CC12CCC3C(CCC4CC(=O)CCC43C)C1CC(=NO)C2=O` (stereo not drawn), the inhibition is reported as 52% (active).
Work on `CCc1cc2c(N3CCN(c4nnc(CC)s4)CC3)ncnc2s1` yielded an inhibition of 2.26%.
Compound `COc1ccc(NC(=O)CN(C)C(=O)c2ccc(NC3CC3)c([N+](=O)[O-])c2)cc1` has an inhibition of -13.7%.
For `CC(C)(C)C1CCc2c(sc3nc(SCC(N)=O)nc(N)c23)C1` (stereo not drawn), the inhibition was 67.4% (active).
For `CCn1c(=O)c(=O)[nH]c2c(=O)oc3ccc(S(=O)(=O)Nc4ccc(OC)cc4)cc3c21`, the inhibition was 69% (active).
In the case of `CCc1nn(CCCN2CCN(c3cccc(Cl)c3)CC2)c(=O)n1CCOc1ccccc1`, the inhibition is reported as -17.3% and 2.12%.
Work on `Cc1noc(C)c1S(=O)(=O)Nc1ccc(C(=O)N2CCN(c3ccc(F)cc3)CC2)cc1` yielded an inhibition of 44.2%.
Compound `c1ccc(-n2ncc(-c3nn[nH]n3)n2)cc1` has an inhibition of -12.7%.
Work on `COc1ccc(CCNS(=O)(=O)c2ccc(Cl)s2)cc1OC` yielded an inhibition of 6.31%.
`CC1CCc2sc(C(=O)N/N=C/C3CCCCC3)cc2C1` (stereo not drawn) showed an inhibition of 1.9%.
Work on `O=C(COC(=O)c1ccccc1C(=O)N1CCN(c2ccccc2)CC1)NCc1ccccc1` yielded an inhibition of -7.33%.
Compound `N#Cc1nc(N)nc(N(c2ccccc2)c2ccccc2)n1` has an inhibition of -20.2%.
In the case of `CC(C)(C)c1ccc(Oc2ccc(N)cc2)cc1`, the inhibition is reported as 64.6% (active).
`O=C1C(=O)N(c2ccccc2)C(c2ccccc2)C1c1ccccc1` (stereo not drawn) gave an inhibition of -4.98%.
For `COc1ccc(NS(=O)(=O)c2ccc(N3CCOCC3)c(NC(=O)/C=C/C(=O)O)c2)cc1`, the inhibition was -1.46%.
`C/C(=N\Nc1nncc2ccccc12)c1ccc(Cl)c([N+](=O)[O-])c1` gave an inhibition of -45.7%.
With `Clc1ccc2nc(-c3ccccc3)nc(C(Cl)Cl)c2c1` the inhibition was 92.7% (active).
Work on `Cc1ccc(-c2cc(C(=O)NCc3cn(C)nc3C)c3cc(Br)ccc3n2)cc1` yielded an inhibition of -28.8%.
Work on `CCOc1ccc(CN(Cc2ccco2)C(c2cccs2)c2nnnn2C(C)(C)C)cc1` (stereo not drawn) yielded an inhibition of -13.3%.
With `CCOCCN(C=O)c1cccc(OC)c1` the inhibition was -5.07%.
Compound `COC(=O)C(C)Sc1ccc2nnc(-c3cccc(F)c3)n2n1` (stereo not drawn) has an inhibition of -8.06%.
Work on `COc1ccc(C23NCCN2C(=O)c2ccccc23)cc1` (stereo not drawn) yielded an inhibition of -5.86%.
Compound `CSc1nc(N(C)NC(=O)c2cccc(C)c2)c2ccccc2n1` has an inhibition of 30.9%.
For `CC[n+]1c(C)n(-c2ccccc2)c2ccc(NC(C)=O)cc21`, the inhibition was -45%.
With `COc1ccc(C(=O)Nc2cccc(/C=C(/CCC(=O)O)c3nc4ccccc4s3)c2)cc1` the inhibition was -8.9%.
`Cc1ccccc1N1C(=O)C2ON(c3ccccc3)C(c3ccncc3)C2C1=O` (stereo not drawn) gave an inhibition of -40.3%.
With `COc1ccc(-n2c(Cc3cccn3C)nnc2SCC(=O)Nc2cc(C)cc(C)c2)cc1` the inhibition was 6.37%.
Compound `CC(=NCc1ccco1)c1c(C(F)(F)F)[nH]n(-c2nc3ccccc3s2)c1=O` has an inhibition of 0.0675%.
In the case of `Cc1cccc(OCC(=O)NCC(=O)N/N=C/c2ccc(N(C)C)cc2)c1`, the inhibition is reported as -13.2%.
For `CCOc1ccc2sc(NS(=O)(=O)c3ccc(N)cc3)nc2c1`, the inhibition was -14.4%.
Compound `COc1cccc(/C=N\Nc2nncc(-c3ccccc3)n2)c1` has an inhibition of -63.5%.
`COc1ccccc1-c1nnc2n1N=C(c1ccc(OC(F)F)c(OCC3CC3)c1)CS2` showed an inhibition of -3.8%.
With `COc1cc(SC)ccc1C(=O)N(Cc1ccccc1)c1ccccc1` the inhibition was -4.63%.
In the case of `Cc1cc(NC(=O)/C=C/C(=O)N(CC(=O)NC2CCCC2)c2ccc(F)cc2)no1`, the inhibition is reported as 53.2% (active).
In the case of `Cc1ccc(/C=C2/SC(=S)N(CCC(=O)NCCCN3CCOCC3)C2=O)cc1`, the inhibition is reported as -12.2%.
Work on `Nc1nc(SCC(=O)NCCN2CCOCC2)nc2sc3c(c12)CCC3` yielded an inhibition of -29.6%.
In the case of `NC(=O)c1oc2ccccc2c1NC(=O)CS(=O)(=O)c1ccccc1`, the inhibition is reported as 10.2%.
Work on `COc1ccccc1N1CCN(C(=O)c2ccc(Cl)c(S(=O)(=O)N3CCCC3)c2)CC1` yielded an inhibition of -12.2%.
`C/C(=N\NC(=O)c1ccc2ccccc2c1)c1cccnc1` gave an inhibition of -12.7%.
Compound `COc1ccc(OC)c(S(=O)(=O)Nc2cccc(-c3ccc4nncn4n3)c2)c1` has an inhibition of -13.4%.
`Cc1ccc(S(=O)(=O)N(C)CC(=O)N2CCc3ccccc32)cc1` showed an inhibition of -9.45%.
Work on `O=C(COC(=O)C1CCCCC1)Nc1ccc([N+](=O)[O-])cc1` yielded an inhibition of 5.99%.
With `Cc1nc2c(-c3ccc(F)cc3)c(C)nn2c(C)c1CCC(=O)N1CCN(c2ccccn2)CC1` the inhibition was 4.39%.
For `O=C(CSCc1ccccc1)N1CCc2ccccc21`, the inhibition was -80.4%.
For `COc1ccccc1C1C2=C(COC2=O)Nc2cc3c(cc21)OCO3` (stereo not drawn), the inhibition was 65.7% (active).
For `CC1=C(C)CC(C(=O)NNC(=O)c2ccccc2O)C(C(=O)O)C1` (stereo not drawn), the inhibition was -11.4%.
In the case of `CCN(CCn1cccn1)C(=O)CC1C(=O)NCCN1Cc1cccc(OC)c1OC` (stereo not drawn), the inhibition is reported as -9.29%.
With `Cc1cc(NC(=O)CCC(=O)N(CC(=O)NC2CCCC2)c2ccc(F)cc2)no1` the inhibition was -5.73%.
In the case of `COc1ccc(-c2nc(-c3ccccc3)no2)c(OC)c1`, the inhibition is reported as 66.6% (active).
In the case of `CCC(=O)c1cn(CCOc2ccccc2OC)c2ccccc12`, the inhibition is reported as -20.1%.
In the case of `Cn1c(Nc2ccccc2)cc(=O)n(C)c1=O`, the inhibition is reported as -38.1%.
With `O=C1OCC2=C1C(c1ccc(Cl)cc1)c1cc3c(cc1O2)OCO3` (stereo not drawn) the inhibition was 16.1%.
For `Nc1ccc(OCC(O)C[n+]2ccc(CCS(=O)(=O)[O-])cc2)cc1` (stereo not drawn), the inhibition was 78.9% (active).
`O=C(CSc1cccc[n+]1[O-])NCCCc1ccccc1` showed an inhibition of -19.4%.
In the case of `Cc1ccc(OCCOCCOc2ccc(Br)cc2/C=N\NC(=O)c2ccncc2)cc1`, the inhibition is reported as -18.1%.
In the case of `CCCCn1c(N)c(N(CC(C)C)C(=O)c2cnc(C)cn2)c(=O)[nH]c1=O`, the inhibition is reported as -37.8%.
Work on `COc1ccc(C(=O)OCC(=O)c2cc(C)n(CC3CCCO3)c2C)cc1[N+](=O)[O-]` (stereo not drawn) yielded an inhibition of -11.7%.
`O=C(c1cccs1)n1nc(NCc2ccccc2)nc1NCc1ccccc1` gave an inhibition of -11.8%.
With `Cc1cccc([C@H]2[C@@H]3C=CC[C@@H](C)[C@@H]3C(=O)N2Cc2ccccc2)c1` the inhibition was -11.5%.
For `CCOC(=O)c1cnc(-n2nc(C)cc2C)nc1NNc1cc(C)nc(-c2ccccc2)n1`, the inhibition was 33.9%.
